Here are results for 20 molecules from PubChem BioAssay (EPA / NIEHS).

Results filed as inconclusive are left out. Activity calls are given as the source filed them. Rule for the calls: active = hit-call score of the fitted dose curve at least 0.9, where 1 is the maximum; inconclusive = response in the unintended direction; inactive = score below 0.9.

This assay can be described thus: CCTE_Deisenroth_AIME_384WELL_CTox_Active: Cytotoxicity Assessment (CTOX) in CCTE's 384-well Estrogen Receptor Transactivation Assay with AIME metabolic competence (metabolism positive), Deisenroth Lab (AID 2284037).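 Note: chemicals first conditioned 2 h by alginate-bound induced rat liver S9 before cells; activity means signal loss indicating cell death.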 On the procedure: CCTE_Deisenroth_AIME_384WELL (AIME metabolism assay) is a cell-based, single-readout assay that uses VM7Luc4E2, a human mammary gland/breast cell line, with measurements taken at 24 hour after chemical dosing in a 384-well plate.CCTE_Deisenroth_AIME_384WELL_CTox_Active is one of four assay components measured or calculated from the CCTE_Deisenroth_AIME_384WELL assay. It is designed to make measurements of a protease substrate, a type of viability indicator, as detected with substrate cleavage to a fluorescent probe in living cells.CCTE_Deisenroth_AIME_384WELL_CTox_Active is a component of the CCTE_Deisenroth_AIME_384WELL assay that measures the effect of retroftting the VM7Luc ERTA assay with the Alginate Immobolization of Metabolic Enzymes (AIME) metabolism method. AIME is optimized to impart phase I hepatic metabolism using phenobarbital/beta-naphthoflavone induced hepatic S9 from male Sprague Dawley rats. Parent chemicals are incubated for 2 hours in the AIME assay prior to transfer to the VM7Luc ERTA assay plate. […] This endpoint evaluates cytotoxicity in metabolism positive mode. Using a type of flourescent probe in VM7Luc cells, loss-of-signal activity can be used to understand loss of viability. This assay endpoint, CCTE_Deisenroth_AIME_384WELL_CTox_Active, was analyzed with bidirectional fitting in the ERTA assay.
The AIME procedure consists of a preparative "pre-stamping" step using a barium chloride/poly-L-lysine (PLL) solution followed by "stamping" the lid in alginate-hepatic S9 (metabolism positive) or alginate-water (metabolism negative) to form microspheres. Once stamping is completed, the AIME lids are placed in duplicate microplates (metabolism positive or negative) containing chemical solutions and incubated for two hours to facilitate metabolic reactions. The conditioned medium, containing parent chemical or metabolites, is then transferred to the cell-based VM7Luc Estrogen Receptor Transactivation Assay (ERTA) for 24 hours. A typical experimental design tests a 10-point concentration series (0.002 - 200 uM) for 8 compounds (96-well format) (Deisenroth 2020) or 32 compounds (384-well format) (Hopperstad 2022) in single technical replicate. AIME assay controls include trans-stilbene (bioactivated control) and ethylparaben (bioinactivated control). ERTA assay plate controls include 17-beta estradiol (positive control) and DMSO (solvent control). Experiments typically comprise a minimum of four experimental replicates (n=4).
On to `C=C(C)C(N)=O`, for which the molecule was classed as inactive.

Regarding `C1CCCNCC1`, the outcome was inactive.

As for `NC(N)=S`, the outcome was inactive.

For the molecule `COc1ccc2[nH]cc(CCNC(C)=O)c2c1`, the result was inactive.

For the molecule `Cc1cccc(O)c1`, the call was inactive.

`CC(=O)c1ccc2ccccc2c1`: the result was inactive.

The AC50 is the concentration at which the activity in the assay is half-maximal. With `C#C[C@]1(O)CC[C@H]2[C@@H]3CCc4cc(O)ccc4[C@H]3CC[C@@]21C`, the AC50 was 77.6 µM (active).

As for `CCCCCCCCCCCCN1CCOCC1`, the result was inactive.

Regarding `CC(C)(C)C1CCC(O)CC1` (stereo not given), the call was inactive.

`CC(C)C(=O)c1ccccc1`: the molecule was called inactive.

For the molecule `O=C(OCc1ccccc1)c1ccccc1O`, the call was inactive.

Consider `CCC(C)COC(=O)CC(C)C` (stereo not given), for which the result was inactive.

For `CCCCCCCCCCCCOCCOS(=O)(=O)O`, the AC50 is 147 µM (active).

Regarding `CC(=O)CC(=O)N(C)C`, the molecule was classed as inactive.

`OC[C@H]1O[C@@H](O[C@H]2[C@H](O)[C@@H](O)[C@H](O)O[C@@H]2CO)[C@H](O)[C@@H](O)[C@H]1O`: the outcome was inactive.

With `CC(=O)OC/C=C(C)/C=C/C=C(C)/C=C/C1=C(C)CCCC1(C)C`, the call was inactive.

Regarding `CC(=O)Oc1c(C)c(C)c2c(c1C)CC[C@@](C)(CCC[C@H](C)CCC[C@H](C)CCCC(C)C)O2`, the molecule was called inactive.

In the case of `CC(=O)C1=C(C)[C@@H]2C[C@@]3(C1)[C@H](C)CC[C@H]3C2(C)C`, the molecule was called inactive.

With `CC(C)N(c1ccccc1)C(C)C`, the molecule was called inactive.

As for `CC(CCO)CC(C)(C)C` (stereo not given), the call was inactive.
